Screening results deposited in PubChem BioAssay by National Center for Advancing Translational Sciences (NCATS).
RGS12 GoLoco inh: qHTS Assay for Inhibitors of RGS12 GoLoco Motif Activity (Red Fluorophore); AID 880, 2007; 0.44% of 230,000 active; Gai1:RGS12 GoLoco peptide FP, rhodamine, 10 min; Potency, µM (highest dose often 61.6 µM), for inactives: at the top dose activity, negative = inhibition, most hits filed as inhibitors; active means well fitted inhibition curve with a large enough effect, not every such curve was filed as active; inactive means no such curve, though single readings can be large or run the other way; further: potency means the concentration at half of the fitted maximal effect; on the % scale 0 is the no-effect control and ±100 the full control effect; nearly all actives have a fitted effect of over 30% in size
HTT ATP protect: qHTS Multiplex Assay to Identify Dual Action Probes in a Cell Model of Huntington: Cytoprotection (ATP) | PC12 HTT-Q103 induced, cytoprotection, ATP luminescence, 40 h | Potency, µM (series often up to 56.4 µM), for inactives: cytoprotection (ATP increase), most hits filed as activators | 0.14% of 230,000 active | AID 1471, 2008; further: potency means the concentration at half of the fitted maximal effect; % of control where 0% means no effect; nearly all actives have a fitted effect of over 45% in size
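ATP quantification (ATPlite) reports survival of PC12 cells in which tebufenozide, 100 nM final, switches on Htt exon 1 with 103 glutamines linked to GFP; compounds are titrated.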
VDR inh: Inhibitors of the vitamin D receptor (VDR): qHTS | 0.93% of 400,000 active | Vitamin D3 receptor (Homo sapiens), P11473 | Potency, µM, for the others: max response, negative = inhibition, usual class: inhibitors | VDR-SRC2-3 peptide fluorescence polarization, 2 h; further: potency means the concentration at half of the fitted maximal effect; on the % scale 0 is the no-effect control and ±100 the full control effect
Target sequence (P11473 whole entry, looked up): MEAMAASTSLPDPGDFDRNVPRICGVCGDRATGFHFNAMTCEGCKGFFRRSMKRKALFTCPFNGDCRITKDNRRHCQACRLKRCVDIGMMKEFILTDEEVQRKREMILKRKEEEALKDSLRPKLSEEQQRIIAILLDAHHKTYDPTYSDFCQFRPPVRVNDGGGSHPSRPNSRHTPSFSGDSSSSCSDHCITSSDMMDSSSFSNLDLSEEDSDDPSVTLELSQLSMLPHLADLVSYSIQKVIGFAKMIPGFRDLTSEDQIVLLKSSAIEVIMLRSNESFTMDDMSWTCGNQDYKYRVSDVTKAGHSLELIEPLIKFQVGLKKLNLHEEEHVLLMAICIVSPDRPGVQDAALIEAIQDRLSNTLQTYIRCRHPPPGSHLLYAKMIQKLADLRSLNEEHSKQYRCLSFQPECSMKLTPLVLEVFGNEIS
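After 23 nl compound addition and a short centrifugation, plates sat for 2 hours at ambient temperature; polarization of fluorescence then indicated loss of VDR binding to peptide SRC2-3.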
Coupling enz: qHTS Assay for Inhibitors of Fructose-1,6-bisphosphate Aldolase from Giardia Lamblia: Coupling assay counterscreen; coupling enzyme system counterscreen, AmpLite Red fluorescence; activity change, negative = inhibition, % at 58.2 µM, hits read low; 0.67% of 290,000 active; in the data active means activity change below about -30%; further: on the % scale 0 is the no-effect control and ±100 the full control effect
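Fluorescence at 525 nm excitation and 598 nm emission measured inhibition of the coupled detection system without aldolase. Compounds (at 57.5 uM final) were preincubated 10 min at room temperature with coupling enzyme reagent before a 20 min substrate/AmpLite Red step.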
HTT aggregate: qHTS Multiplex Assay to Identify Dual Action Probes in a Cell Model of Huntington: Aggregate Formation (GFP) | PC12 HttQ103-GFP aggregates, Acumen cytometry, 40 h | 1.1% of 220,000 active | AID 1688, 2009 | Potency, µM (top dose mostly 46.1 µM), without a hit: at the top dose activity change, negative = inhibition, usual class: inhibitors; further: potency means the concentration at half of the fitted maximal effect; on the % scale 0 is the no-effect control and ±100 the full control effect; nearly all actives have a fitted effect of over 60% in size
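Steps: seed 1500 PC12 HTTQ103-GFP cells/well; add tebufenozide, 100 nM final; add compound titration; add ATPLite reagent; quantify GFP aggregates by laser scanning cytometry.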
JMJD2E inh: qHTS Assay for Inhibitors of Human Jumonji Domain Containing 2E (JMJD2E). AID 2147, 2009. 1.6% of 230,000 active. JMJD2E catalytic domain, FDH-coupled NADH fluorescence (FDH is formaldehyde dehydrogenase). Lysine-specific demethylase 4E (Homo sapiens), B2RXH2. Potency, µM (titrated, usually from 57.1 µM), without a hit: at the top dose activity change, negative = inhibition, most hits filed as inhibitors; active means well fitted inhibition curve with a large enough effect, not every such curve was filed as active; inconclusive means small, poorly fitted or top-dose-only effect, or another doubt; inactive means no such curve, though single readings can be large or run the other way;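 further: potency means the concentration at half of the fitted maximal effect; 0% = wells with enzyme and -100% = buffer wells without enzyme; nearly all actives have a fitted effect of over 50% in size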
Numbers without * were called inactive; ? = inconclusive; . = no result given; [ ] = dose if it differs, or a comment. A selection: hits, their analogues and other compounds. The true share with any hit is near 2.3%. Unless noted, the call rests on the fitted dose curve; in most records, active means well fitted curve in the direction sought with a large enough effect; inconclusive means small, poorly fitted or top-dose-only effect, or another doubt; inactive means no such curve, though single readings can be large; an effect the other way counts as inactive or inconclusive.

SMILES	RGS12 GoLoco inh	HTT ATP protect	VDR inh	Coupling enz	HTT aggregate	JMJD2E inh
CN1CCc2c(sc3c2C(=O)NC(c2ccccc2)N3)C1 (centres undefined)	25.3%	.	70.8µM*	-21.5	6.4%	?
c1ccc(-c2nn[nH]n2)c(Nc2cccc3c2CCCC3)c1	.	.	39.8µM*	10.2	.	.
CS(=O)(=O)Nc1cccc(-c2nccc(-n3ccnc3)n2)c1	-10.2%	-5.8%	?	-0.1	.	?
Cc1ccc(Oc2ccc(NS(=O)(=O)c3cccc(C(=O)O)c3)cc2)cc1	.	.	20.3%	.	.	.
CCOc1ccc(CCNC(=O)Cn2nc(CC)n3c(cc4c(OC)cccc43)c2=O)cc1OCC	.	.	11.3%	.	.	.
O=C(/C=C/c1ccccc1)c1ccc(O)cc1O	-1.7%	-10.6%	25.1µM*	4.3	.	?
CCS(=O)(=O)c1ccc(OC)c(N=Nc2ccc(O)c3ncccc23)c1	-24.5%	-177.4%	2.2%	-0.7	7.94µM*	17.8µM*
CN1/C(=C\C(=O)Nc2ccc(F)cc2)C(C)(C)c2ccccc21	.	-24.5%[10 µM]	1.1%	-15.7	6.31µM*	?
Cc1oc(-c2ccccc2F)nc1CS(=O)(=O)CC(=O)N1CCN(c2ccc(Cl)cc2)CC1	.	.	17.6%	.	.	.
Cc1ccc(NC(=O)Cc2nn(C)c(=O)c3ccccc23)cc1F	-3.6%	-27.2%	?	0.5	3.55µM*	3.3%
CCOC(=O)C1(C)/C(=N/Nc2ccccc2OC)C(=O)C(=O)N1c1ccccc1 (centres undefined)	28.4%	.	-12.7%	-6.6	.	25.1µM*
O=C(Nc1ccc(Br)cc1)C1CCN(c2ncccn2)CC1	.	.	5.6%	.	.	.
Cc1c(Cl)cccc1NC(=O)CSc1nc(=O)n(Cc2ccccn2)c2c1CCC2	.	.	-1.5%	.	.	.
COc1ccc(OCC(=O)N2CCN(c3cccc(Cl)c3)CC2)cc1	0.5%	-1.6%	0.9%	1.7	-2.5%	6.6%
Oc1cccc2c(NC(=S)Nc3ccc(SC(F)F)cc3)cccc12	-13.6%	8.6%[10 µM]	-28.2%	-43.5*	17.2%	?
CCOc1ccccc1N(CC(=O)N1CCCC1)S(C)(=O)=O	.	.	-21.7%	1.4	.	.
Cc1ccc(-n2c(C)cc(C(=O)COC(=O)c3c(C)noc3C)c2C)cc1	7.8%	-49.3%	-8.4%	-8.4	10µM*	-3.5%
CC(=O)c1cccc(OCC(=O)c2cc(C)n(-c3cc(C)on3)c2C)c1	4.3%	-49.1%	-16.1%	-33.5*	12.6µM*	5.9%
CC(=O)NC(c1ccc(C)cc1)c1cc(Cl)c2cccnc2c1O (centres undefined)	.	.	18.5%	1.4	.	.
Fc1cccc(/C=C2\CCCC3=C2NC(=S)NC3c2cccc(F)c2)c1 (centres undefined)	7.1%	15.1%[10 µM]	79.4µM*	0.1	8.5%[9.22 µM]	-7.5%
COCCNS(=O)(=O)c1ccc(OCC(=O)OC)c(Cl)c1	8.6%	-31.3%[0.074 µM]	-6.2%	-0.4	3.16µM*	-6.1%
CCOc1ccc(-c2n[nH]c(C)c2-c2ccccc2OC)c(O)c1	11.7%	-9.9%	-1.7%	-11.8	?	-3.0%
O=C(NC1CCN(C(=O)C2CCCCC2)CC1)c1ccccc1	-6.5%	-1.5%[10 µM]	-4.2%	0.0	-0.6%[9.22 µM]	4.5%
CCc1c(C)sc(NC(=O)C2CCCCC2C(=O)O)c1C(N)=O (centres undefined)	-10.1%	-23.1%	79.4µM*	0.3	-2.1%	?
Cc1c(C(=O)Nc2ccccc2)oc2c1C(=O)CC(C)(C)C2	-7.5%	5.8%	0.7%	0.1	10µM*	-4.7%
COn1c2c(c3c4nonc4ccc31)CCCC2	-0.9%	3.9%	?	-42.9*	?	?
CCCc1nnc2n1N=C(c1ccc([N+](=O)[O-])cc1)CS2	-2.7%	-13.5%[10 µM]	-5.7%	3.6	-20.5%[9.22 µM]	-2.9%
COc1c(C)cc(NS(=O)(=O)c2ccc3c(c2)OCCO3)cc1C	.	.	-9.0%	.	.	.
CCOC(=O)c1[nH]c2ccccc2c1NC(=O)c1ccc(OC)c(OC)c1	.	.	16.5%	.	.	.
Cc1ccc(NCC(=O)N=Nc2c(O)[nH]c3ccc([N+](=O)[O-])cc23)cc1	2.6%	14.8%[10 µM]	22.7%	-31.1*	8.8%[9.22 µM]	?
